# Results taken from publication PMC4336329 (PLoS ONE, 2015).
# Out of some 310,000 compounds screened, about 14,000 (4.5%) showed an effect of 50% or more. The effect is printed as a negative number. The sample holds strong results, similar compounds and a random draw of the others, so the mix is not that of the screen.
# Molecular target: human ether-à-go-go-related gene (hERG) potassium channel (human, UniProt Q12809)
# Experiment: primary screen, population patch clamp on CHO cells stably expressing hERG; higher = less effect of the substance
# 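Also: peak tail current of the secondary pulse compared with the same well before compound.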
# Sequence of human ether-à-go-go-related gene (hERG) potassium channel (Q12809 whole entry, looked up): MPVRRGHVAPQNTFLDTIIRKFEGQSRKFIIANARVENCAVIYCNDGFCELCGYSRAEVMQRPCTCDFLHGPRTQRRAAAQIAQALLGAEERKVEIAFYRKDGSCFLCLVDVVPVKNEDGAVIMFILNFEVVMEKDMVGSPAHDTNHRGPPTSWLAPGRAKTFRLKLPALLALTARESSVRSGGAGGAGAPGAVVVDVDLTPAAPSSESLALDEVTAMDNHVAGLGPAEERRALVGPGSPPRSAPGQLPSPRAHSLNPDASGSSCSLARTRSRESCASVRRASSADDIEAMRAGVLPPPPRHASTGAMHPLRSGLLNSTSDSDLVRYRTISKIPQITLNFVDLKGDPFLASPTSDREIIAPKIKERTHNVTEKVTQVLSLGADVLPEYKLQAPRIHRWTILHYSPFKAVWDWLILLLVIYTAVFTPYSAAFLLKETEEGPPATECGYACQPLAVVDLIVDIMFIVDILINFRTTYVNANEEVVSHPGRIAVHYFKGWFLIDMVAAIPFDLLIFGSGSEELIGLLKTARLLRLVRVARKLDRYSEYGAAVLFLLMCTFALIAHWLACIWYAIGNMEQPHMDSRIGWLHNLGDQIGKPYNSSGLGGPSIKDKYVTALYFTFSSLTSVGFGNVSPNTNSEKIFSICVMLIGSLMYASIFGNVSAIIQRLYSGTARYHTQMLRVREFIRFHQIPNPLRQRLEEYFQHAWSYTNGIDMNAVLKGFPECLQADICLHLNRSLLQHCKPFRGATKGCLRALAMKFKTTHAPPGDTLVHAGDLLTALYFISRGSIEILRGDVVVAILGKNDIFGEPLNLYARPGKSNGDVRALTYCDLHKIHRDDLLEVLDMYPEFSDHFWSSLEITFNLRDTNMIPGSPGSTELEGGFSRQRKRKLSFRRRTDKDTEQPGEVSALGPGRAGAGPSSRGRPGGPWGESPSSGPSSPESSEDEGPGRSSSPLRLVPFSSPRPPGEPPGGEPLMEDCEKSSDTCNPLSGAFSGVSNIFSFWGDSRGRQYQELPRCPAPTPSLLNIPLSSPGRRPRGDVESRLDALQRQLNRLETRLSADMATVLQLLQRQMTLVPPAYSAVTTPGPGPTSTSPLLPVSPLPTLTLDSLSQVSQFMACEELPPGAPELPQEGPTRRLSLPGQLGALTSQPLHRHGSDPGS
row,Compound,"hERG current change (%, negative = inhibition) at 10uM [%]"
1,COC(=O)c1ccc(NC(=O)CSc2nc(=O)cc(N)n2-c2ccccc2)cc1,12.8
2,c1ccc(CN=C2NN=C(c3cc4ccccc4o3)CS2)cc1,-16.3
3,Cc1onc(-c2c(Cl)cccc2Cl)c1C(=O)NCCCN1CCOCC1,3.09
4,CCOc1cc(-c2sc(Nc3ccc(CC)cc3)n[n+]2-c2ccccc2)ccc1OC.[Cl-],-78.7
5,Nc1ccc(C(=O)Nc2cccc(NC(=O)c3ccc(N)cc3)c2)cc1,17.7
6,O=C(NCCCN1CCCC1)c1ccc2c(c1)N(Cc1ccccc1)CCS2,-69.6
7,CCn1c(CNC(=O)c2ccc(Cl)cc2)nnc1SCC(=O)NC1=NCCS1,18
8,CC(C(=O)NCc1cccs1)n1cccc1 (stereo not drawn),7.58
9,O=C1N(Cc2cccc(Cl)c2)C[C@@H]2C[C@@H](c3ccccn3)N3CCC[C@@]123,-18.5
10,CC(=O)c1cc(CN2CCN(CCC(C)C)C(CCO)C2)cs1 (stereo not drawn),-5.53
11,COc1ccc(C2C3=C(CC(C)(C)CC3=O)Nc3c2c(=O)[nH]c(=O)n3Cc2ccccc2)cc1 (stereo not drawn),8.57
12,Cn1c(SCc2ccc(C#N)cc2)nnc1-c1ccncc1,-19.7
13,COc1ccc(C2C(C#N)=C(N)Oc3n[nH]c(C)c32)cc1Cn1cc([N+](=O)[O-])cn1 (stereo not drawn),-14
14,CCc1noc(C)c1C(=O)Nc1ccc(Cl)c(S(=O)(=O)N2CCCCC2)c1,-71.2
15,CCCCNc1ccc(S(N)(=O)=O)cc1[N+](=O)[O-],-0.608
16,O=C(CSc1ccc(-c2cccs2)nn1)NCc1ccccc1Cl,-28.7
17,Cc1cc(C(=O)NN=C2CCCCCCC2)c2ccccc2n1,5.42
18,COc1ccc(CN(C(=O)c2cc(=O)c3ccccc3o2)C2CCS(=O)(=O)C2)cc1 (stereo not drawn),-30.4
19,COc1ccccc1OCC(=O)Nc1ccccc1C(=O)N1CCCCC1,11.6
20,CC(C)c1ccc(C(=O)NCCCN2CCOCC2)cc1,-5.2
21,CCOC(=O)Cn1c(=N)n(CCOc2ccc(F)cc2)c2ccccc21.Cl,-65.8
22,COc1ccc(-c2cc(=O)oc3cc(OC(C)C(=O)NCc4ccccn4)ccc23)cc1 (stereo not drawn),-54.8
23,CC1CCCN(CCCNC(=O)c2cn(C)c3ccc(S(=O)(=O)N(C)C4CCCCC4)cc3c2=O)C1 (stereo not drawn),-71.4

row,Compound,"hERG current change (%, negative = inhibition) at 10uM [%]"
1,CCOC(=O)c1cnc2ccccc2c1NCCc1ccc(OC)c(OC)c1,-78.2
2,C=CCn1c(SCC(=O)N2CCN(c3ccc(F)cc3)CC2)nnc1-c1cccs1,-68.9
3,CCn1cc(C(=O)NCCCN2CCCC(C)C2)c(=O)c2cc(S(=O)(=O)N3CCOCC3)ccc21 (stereo not drawn),14.6
4,Cc1ccc(C(=O)N2CCN(Cc3nc4sc5c(c4c(=O)[nH]3)CCCC5)CC2)cc1,-76
5,N#Cc1cccc(C(=O)OCC(=O)N2CCCc3ccccc32)c1,-1.94
6,CCCN1C(=O)/C(=c2\s/c(=C3\C=Cc4ccccc4N3CC)c(=O)n2-c2ccccc2)SC1=S,8.95
7,CCOc1ccccc1C1CC(c2ccc(F)cc2)Nc2nc(N)nn21 (stereo not drawn),-48.1
8,Cc1cc(C)c2c(CN3CCN(Cc4ccccc4)CC3)cc(=O)oc2c1.Cl,-66.9
9,COC(=O)c1c(C)oc2ccc(NS(=O)(=O)c3cccs3)cc12,-2.42
10,N#Cc1ccc(OCC(=O)N2CCN(c3ccc(C(F)(F)F)cn3)CC2)cc1,-54.7
11,Cc1ccccc1CC1(CO)CCCN(C(=O)c2ccccc2N(C)C)C1 (stereo not drawn),-1.63
12,Cc1ccc(S(=O)(=O)/C(C#N)=C/c2c(N3CC(C)OC(C)C3)nc3c(C)cccn3c2=O)cc1 (stereo not drawn),-28.1
13,CC(C)(C)c1ccc(OCCCN2CCCC2)cc1,-56.4
14,O=C(CSc1nc2ccccc2c(=O)n1CC1CCCO1)NCc1ccccc1 (stereo not drawn),-11
15,CC1CC(C)CN(C(=O)c2ccccc2Nc2ccc(SC(F)F)cc2)C1 (stereo not drawn),0.904
16,COc1ccc(NC(=S)N2CCC(NC(=O)c3cccc(F)c3)CC2)cc1,-16.7
17,CCOc1cc(CNc2ncn[nH]2)ccc1OCC(=O)NC(C)(C)C,5.22
18,O=C(Nc1ccc(Br)cc1)Nc1ccccc1Cl,19.7
19,CCOc1ccc(/C=C/C(=O)N(CC)CC(=O)NCc2cccs2)cc1OC,-28.3
20,NC(=O)c1cc(S(=O)(=O)N2CCCC2)ccc1OCCOc1ccccc1,2.15
21,C=CCNC(=O)/C(=C\c1ccc(Br)cc1)NC(=O)c1ccccc1OC,-51.8
22,CCOc1ccc(NC(=O)CN(C)C(=O)Cc2ccsc2)cc1OCC,-11.2
23,CCOc1ccc(NC(=O)C(C)NC(=O)c2ccccc2Cl)cc1S(=O)(=O)N1CCCC1 (stereo not drawn),-14.3

row,Compound,"hERG current change (%, negative = inhibition) at 10uM [%]"
1,CCCCCCn1c(NCC)nc2c1c(=O)[nH]c(=O)n2C,-14.7
2,C=CCn1c(SCC(=O)Nc2c(C)n(C)n(-c3ccccc3)c2=O)nc2ccccc2c1=O,-32.9
3,COc1cccc(NCc2nnc(SCC(=O)NC3CCS(=O)(=O)C3)n2C2CCCCC2)c1 (stereo not drawn),12.7
4,Nc1c2c(nc3sc4c(c13)CCCCC4)CCCCC2,-25.9
5,CCOC(=O)C1CCN(Cc2cc(C(C)C)c(O)c(C(C)C)c2)CC1,-41.3
6,CCOC(=O)C1CCCN(C(=O)C2CCN(c3nnc(-n4cccc4)s3)CC2)C1 (stereo not drawn),-48.6
7,O=C(NCc1cccnc1)C(Cl)(Cl)Cl,0.208
8,O=C(Nc1ccc(O)cc1C(=O)O)c1ccc2c(c1)C(=O)N(Cc1ccco1)C2=O,-16.8
9,Cc1c(N=Cc2ccc(-c3ccc(Cl)cc3)o2)c(=O)n(-c2ccccc2)n1C,-15.3
10,CCN(CC)CCNc1ncnc2c1sc1nc(N3CCOCC3)c3c(c12)CCCC3,-32.8
11,Cn1c(C(=O)O)ccc1S(=O)(=O)N(Cc1ccccc1)Cc1ccccc1,16.5
12,CC(C)OP(=O)(OC(C)C)C(NC(=O)c1ccccc1)C(N)=O (stereo not drawn),-3.65
13,COc1cc(C(=O)ON=C2C(C)=CC(=O)C=C2C)cc(OC)c1OC,-11.9
14,CCCCNC(=O)c1ccc(N2CCC3(CC2)OCCO3)c([N+](=O)[O-])c1,-22.2
15,CCc1nnc(NC(=O)CN2CCN(Cc3cccc(OC)c3)CC2)s1,-19
16,Cc1ccccc1NC(=O)C1CCN(C(=O)N2CCOc3ccccc32)CC1,-8.57
17,Cc1ccc(OCC(=O)c2ccc3c(c2)CCCC3)cc1C,4.7
18,O=c1c2ccccc2nc(/C=C/c2ccccc2)n1CCCO,-8.23
19,CCOCCCNC(=O)C(c1ccc(OC)cc1)N(Cc1ccc2c(c1)OCO2)C(=O)CNC(C)=O (stereo not drawn),15.3
20,CCCCN(CCCC)CCNC(=O)CSCc1ccc(C)cc1.O=C(O)C(=O)O,-63.2
21,COc1ccc(-n2c(Cc3cccn3C)nnc2SCC(=O)Nc2ccccc2)cc1,-19.5
22,O=C(c1ccc([N+](=O)[O-])cc1)N1CCN(c2ncc(Br)cn2)CC1,-32
23,COCCN(CCOC)C(=S)Nc1ccccc1Cl,6.62

row,Compound,"hERG current change (%, negative = inhibition) at 10uM [%]"
1,CCOC(=O)CSC1=N/C(=C\c2ccc(OC)c(OC)c2)C(=O)N1C,-69.7
2,CC(=O)N(C)c1ccc(N=Cc2c(O)ccc3ccccc23)cc1,-20.9
3,c1ccc(-c2cc(-c3ccccc3)[nH]n2)cc1,12.3
4,Oc1c(Br)cc(/C=N/Nc2nncc3ccccc23)cc1Br,27.8
5,CCNC(=S)N(CCc1cccc(C)c1)Cc1cc2cc(OC)c(OC)cc2[nH]c1=O,-22.4
6,O=C(c1ccccc1-c1nc2ccccc2[nH]1)N1CCOCC1,-5.47
7,Cc1nn(C)c(C)c1S(=O)(=O)N(CC(=O)NC1CCCCCC1)c1ccc(C(C)C)cc1,-10.4
8,O=C(CN1C(=O)S/C(=C\c2ccccc2Cl)C1=O)NCCCn1ccnc1,-44.5
9,COc1cc(/C=C/C(=O)NCc2cccnc2)cc(OC)c1OC,0.841
10,Cc1cccc(N=C2C(=O)Nc3c(Cl)cccc32)c1,18.5
11,CC(NC(=O)c1ccco1)C(=O)N1CCN(C(c2ccccc2)c2ccccc2)CC1 (stereo not drawn),-15.7
12,O=C(COC(=O)/C=C/c1cccs1)Nc1nc(-c2ccccc2)cs1,12.1
13,C=CCn1c(CNC(=O)c2cccs2)n[nH]c1=S,15.5
14,CCCCCCC(O)(CCN1CCCCC1)c1ccccc1.Cl (stereo not drawn),-70.3
15,Cc1ccc(C(=O)OCC(=O)N2CCCC2)cc1,-2.99
16,CCN(CC)CCCCCCCCOC(=O)c1cc(OC)c(OC)c(OC)c1.Cl,-50.1
17,OCCOc1ccc(C2=NCCO2)cc1,-23.3
18,Cc1ccc(OCC(=O)O/N=C(\N)Cc2ccc([N+](=O)[O-])cc2)cc1C,-32.7
19,CC1(C)Cc2nc3sc4c(N(CCO)CCO)ncnc4c3cc2CO1,3.56
20,COc1ccccc1CNCC(O)(c1ccc(Cl)cc1)c1ccc(Cl)cc1,-13.7
21,COc1ccc(CNc2nc3ccccc3n2C)c(O)c1,1.38
